Results: PubChem BioAssay
Several values for one entry are separate records, joined by “and”; a condition that tells them apart may be missing. Equal entries are not always repeated. Activity calls are given as the source filed them.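 How the source made its calls, unless noted: active means at least 20% inhibition of 6-phosphogluconate dehydrogenase activity; inactive means the rest.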

Key:
[1] = stimulators of insulin release from INS-1E, primary screen, cell-based, 5 mM glucose, NPC library (AID 1117329;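 active means compound raises insulin release from rat beta cells at 5 mM glucose, no numeric limit stated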); conditions: rat INS-1E insulin secretion, at 10 µM, stronger effect = higher value
[2] = growth inhibition of GSK3B-pretreated HCT116 cells – cell-based, CellTiter-Glo, 0.2 to 20 µM (AID 1117336;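 active means compounds lowering colon cancer cell viability after pretreatment blocking the GSK3B kinase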); conditions: HCT116 viability after GSK3B inhibitor, at 20 µM, stronger effect = higher value
[3] = inhibition of endothelial tube formation, primary screen, imaging, VEGF stimulated, CD31 staining, tube area, NPC library (AID 1117340;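 active means compound that reduces growth-factor-driven endothelial tube area in a mixed cell culture, no cutoff stated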); conditions: VEGF-stimulated ADSC/ECFC co-culture, at 10 µM, stronger effect = higher value
[4] = GLP1 release stimulators, primary, NCI-H716, NPC library (AID 1117341;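 active means compound raises GLP1 secretion from the human gut endocrine cells, with no numeric limit stated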); conditions: NCI-H716 cells, at 10 µM, stronger effect = higher value
[5] = HCT116 colon cancer cell growth inhibition, primary screen, CellTiter-Glo luminescence, NPC library (AID 1117342;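 active means compounds that lower survival of HCT116 colon cancer cells in the luminescence readout, no numeric limit stated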); conditions: at 20 µM (top of the series)
[6] = reduced SW480 viability measured with CellTiter-Glo, NPC library, primary (AID 1117343;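 active means compounds that lower viability of the colon cancer cells in the luminescence readout, with no numeric limit stated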); conditions: CellTiter-Glo luminescence; at 20 µM (top of the series) unless noted
[7] = NPC library primary testing for decreased DLD-1 cell viability via CellTiter-Glo (AID 1117346;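 active means compounds that lower survival of DLD-1 colon cancer cells in the luminescence readout, no cutoff given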); conditions: DLD-1 viability, CellTiter-Glo luminescence; at 20 µM (top of the series)
[8] = viability loss with induced miR-34 in A549 – imaging, A549 dox-inducible miR-34, nuclei and caspase counts, primary screen (AID 1347080;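 active means compounds whose cell count with miR-34 switched on is under 0.7 times the count with it off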); conditions: A549 miR-34 inducible, Hoechst nuclei count, 48 h
[9] = MELAS cybrid and Rieske KO viability enhancers – cell-based, MELAS cybrids, Rieske KO mouse fibroblasts, CellTiter-Glo, primary screen (AID 1508586;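 active means mean z-score across replicates of 1.96 or higher in either the MELAS or the Rieske mutant cell line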;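 further: z relative to plate mean and SD of compound and empty wells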); conditions: low glucose
[10] = blockers of polyQ-driven CASP3 activation – cell-based (AID 1583); conditions: polyglutamine-induced caspase-3 activation, cell assay; stronger effect = higher value;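 tested at 10 µM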
[11] = compounds altering viability of human ES cells (AID 493140; call rule not given here;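 further: cells exposed to compounds for four days before counting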); conditions: human embryonic stem cell survival screen; stronger effect = higher value
[12] = molecular target: 6-phosphogluconate dehydrogenase, decarboxylating (Homo sapiens) (UniProt P52209); test: inhibition of human phosphogluconate dehydrogenase – biochemical, recombinant enzyme, NADPH absorbance, primary screen (AID 1159550); conditions: recombinant 6PGD, NADPH absorbance 341 nm; at 10 µM; stronger effect = higher value
[13] = EMT-state selective cytotoxicity in co-culture – imaging, PC-3E GFP, TEM4-18 mCherry, primary screen (AID 1345086;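 active means compounds killing one labelled cell type while sparing the other, by normalised counts and ratio limits, not self-fluorescent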;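 on all read-outs here: cells exposed to compound for 72 h before imaging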;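 on red/green cell ratio (normalised): normalised mesenchymal count divided by normalised epithelial count so high means epithelial killing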); conditions: PC-3E GFP / TEM4-18 mCherry co-culture, imaging cell counts, at 1 µM; for red/green cell ratio (normalised): actives lie on both sides, counts scaled to control wells, 1 = unselective
[14] = molecular target: NAD(+) hydrolase SARM1 (Homo sapiens) (UniProt Q6SZW1); test: blocking NAD cleavage by SARM1 SAM-TIR – cell lysate, NAD-Glo luminescence (AID 1508614;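 active means compound whose remaining NAD level is above about 45 nM, limit read from the data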); conditions: SAM-TIR HEK293T lysate NADase, at 1 µM, stronger effect = higher value
[15] = molecular target: Mitogen-activated protein kinase 7 (Homo sapiens) (UniProt Q13164); test: Gal4-ERK5 driven luciferase induction – cell-based, HTS, primary screen (AID 1508626;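 active means luciferase signal above three times the same-plate solvent-only control wells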;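 further: luciferase driven by Gal4-ERK5 fusion binding five Gal4 sites before minimal TATA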); conditions: HeLa Gal4-ERK5 transactivation, 18 h, at 5 µM, stronger effect = higher value
[16] = galactose survival enhancers in mitochondrial complex I cybrids – cell-based, galactose medium, ATP luminescence, primary screen (AID 1645843;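 active means z-score of at least 1.8 in each of two replicates, scored against plate mean and spread of sample wells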;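 further: positive z means more ATP and so rescue of galactose-driven cybrid death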); conditions: complex I mutant cybrid cells, 72 h, stronger effect = higher value
[17] = P. berghei load reduction in hepatocytes – cell-based, HepG2, luciferase luminescence, HepG2 viability, primary screen (AID 624349; in the data active means parasite load remaining mostly below about 12%, no sharp cut-off; inactive means mostly above about 10%;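 further: 100% = mean of DMSO negative control wells on the same plate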); conditions: P. berghei liver stage in HepG2, luciferase luminescence, concentration not given here; parasite load remaining: stronger effect = lower value; viability: measured here: HepG2 viability without parasites
[18] = stronger effect = lower value, cell number ratio, induced over uninduced
[19] = measured here: relative caspase fold change +Dox/-Dox
[20] = measured here: total cells with miR-34 induction, stronger effect = lower value
[21] = measured here: total cells without miR-34 induction
[22] = MELAS cybrid survival, CellTiter-Glo 48 h, stronger effect = higher value
[23] = Rieske KO mouse fibroblast survival, CellTiter-Glo 72 h
[24] = measured here: epithelial PC-3E GFP cell survival
[25] = measured here: mesenchymal TEM4-18 mCherry cell survival

Sequence of Mitogen-activated protein kinase 7 (Homo sapiens) (Q13164 whole entry, looked up, the tested form may be a part): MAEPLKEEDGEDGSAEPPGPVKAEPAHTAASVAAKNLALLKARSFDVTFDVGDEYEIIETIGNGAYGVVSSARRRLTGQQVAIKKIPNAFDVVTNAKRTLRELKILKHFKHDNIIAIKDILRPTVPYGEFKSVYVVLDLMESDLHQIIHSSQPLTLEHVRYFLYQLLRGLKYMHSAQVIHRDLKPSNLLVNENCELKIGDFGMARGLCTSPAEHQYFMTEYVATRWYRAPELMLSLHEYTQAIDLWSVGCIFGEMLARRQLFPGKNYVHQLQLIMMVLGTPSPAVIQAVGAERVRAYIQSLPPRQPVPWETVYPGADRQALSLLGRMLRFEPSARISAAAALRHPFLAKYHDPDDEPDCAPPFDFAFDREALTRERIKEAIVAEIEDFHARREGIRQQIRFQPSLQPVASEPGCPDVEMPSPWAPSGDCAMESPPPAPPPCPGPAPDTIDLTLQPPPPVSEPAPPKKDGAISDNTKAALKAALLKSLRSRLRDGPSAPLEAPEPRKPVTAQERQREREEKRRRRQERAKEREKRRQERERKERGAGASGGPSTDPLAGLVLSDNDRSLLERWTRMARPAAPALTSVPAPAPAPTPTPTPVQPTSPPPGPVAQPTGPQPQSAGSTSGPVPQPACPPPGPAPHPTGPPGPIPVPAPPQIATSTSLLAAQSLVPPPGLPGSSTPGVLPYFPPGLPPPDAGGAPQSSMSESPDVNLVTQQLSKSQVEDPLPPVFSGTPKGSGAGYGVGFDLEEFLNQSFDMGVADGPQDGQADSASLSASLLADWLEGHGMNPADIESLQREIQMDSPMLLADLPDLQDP
Sequence of 6-phosphogluconate dehydrogenase, decarboxylating (Homo sapiens) (P52209 whole entry, looked up): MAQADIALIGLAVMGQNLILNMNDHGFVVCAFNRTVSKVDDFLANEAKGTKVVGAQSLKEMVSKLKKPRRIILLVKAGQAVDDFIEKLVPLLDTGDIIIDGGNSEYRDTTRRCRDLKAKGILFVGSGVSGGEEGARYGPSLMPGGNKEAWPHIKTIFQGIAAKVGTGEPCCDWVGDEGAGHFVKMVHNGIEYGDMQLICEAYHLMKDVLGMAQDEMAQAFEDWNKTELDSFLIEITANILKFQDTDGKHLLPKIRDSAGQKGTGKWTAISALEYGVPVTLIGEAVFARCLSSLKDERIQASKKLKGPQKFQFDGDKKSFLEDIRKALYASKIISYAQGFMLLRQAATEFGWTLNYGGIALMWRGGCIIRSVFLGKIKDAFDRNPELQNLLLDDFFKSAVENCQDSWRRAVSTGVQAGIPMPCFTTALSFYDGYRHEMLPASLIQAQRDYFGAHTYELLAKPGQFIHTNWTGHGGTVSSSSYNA
Sequence of NAD(+) hydrolase SARM1 (Homo sapiens) (Q6SZW1 whole entry, looked up, the tested form may be a part): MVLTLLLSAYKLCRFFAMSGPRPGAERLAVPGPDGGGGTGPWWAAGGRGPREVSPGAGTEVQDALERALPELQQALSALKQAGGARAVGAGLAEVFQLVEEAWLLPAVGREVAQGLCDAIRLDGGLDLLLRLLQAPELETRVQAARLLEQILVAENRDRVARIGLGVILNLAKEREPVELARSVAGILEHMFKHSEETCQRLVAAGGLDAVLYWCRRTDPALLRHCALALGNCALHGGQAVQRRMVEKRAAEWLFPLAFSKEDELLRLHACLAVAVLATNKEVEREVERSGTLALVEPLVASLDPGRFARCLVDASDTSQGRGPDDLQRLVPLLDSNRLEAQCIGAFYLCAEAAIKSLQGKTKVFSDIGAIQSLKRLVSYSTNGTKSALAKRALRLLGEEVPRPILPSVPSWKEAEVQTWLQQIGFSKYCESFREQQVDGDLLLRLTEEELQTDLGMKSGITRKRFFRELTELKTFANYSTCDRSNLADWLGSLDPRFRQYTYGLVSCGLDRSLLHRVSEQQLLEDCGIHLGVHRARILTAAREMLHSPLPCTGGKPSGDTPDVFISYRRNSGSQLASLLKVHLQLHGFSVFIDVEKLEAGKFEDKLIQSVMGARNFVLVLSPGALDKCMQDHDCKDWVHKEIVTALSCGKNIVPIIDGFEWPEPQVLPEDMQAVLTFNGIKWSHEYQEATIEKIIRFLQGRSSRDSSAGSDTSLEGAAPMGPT

In the case of `COc1ccc(-c2nc3ccc(C4=NNC(=O)CC4C)cc3[nH]2)cc1` (stereo not drawn), the insulin secretion stimulation [1] was 2.8% (inactive), the viability decrease [2] was 18.3% (inactive) and the tube area decrease [3] was 80.8% (active). The GLP1 secretion stimulation [4] was 6.8% (inactive), the inhibition of viability [5] was 61.7% (active) and the viability decrease (inhibition) [6] was 43% (inactive). For the same compound, the viability decrease (inhibition) [7] was 52.3% (active), the fold change [8, 18] was 0.906 (inactive) and the fold change [8, 19] was 1.1. For the same compound, the cell count [8, 20] was 5650, the cell count [8, 21] was 6230 and the z-score [9, 22] was 1.76 (inactive). The z-score [9, 23] was 0.199.

In the case of `O=C(O)CCn1c2c(c3ccccc31)C[C@H](NS(=O)(=O)c1ccc(F)cc1)CC2`, the insulin secretion stimulation [1] was 0.95% (inactive), the viability decrease [2] was 8.7% (inactive) and the tube area decrease [3] was -6.1% (inactive). The GLP1 secretion stimulation [4] was -0.3% (inactive), the inhibition of viability [5] was 5.1% (inactive) and the viability decrease (inhibition) [6] was -25.4% (inactive). The viability decrease (inhibition) [7] was -0.3% (inactive), the fold change [8, 18] was 0.961 (inactive) and the fold change [8, 19] was 0.911. For the same compound, the cell count [8, 20] was 5630 and the cell count [8, 21] was 5850.

With `Cc1ccc(/C(=C\CN2CCCC2)c2ccccn2)cc1` the inhibition [10] was 21.1%, the survival [11] was 11.5 (inactive) and the insulin secretion stimulation [1] was 24% (active). The viability decrease [2] was -2.3% (inactive), the tube area decrease [3] was -2.9% (inactive) and the GLP1 secretion stimulation [4] was -2.1% (inactive). For the same compound, the inhibition of viability [5] was -50.9% (inactive), the viability decrease (inhibition) [6] was 6.5% (active) and the viability decrease (inhibition) [7] was -45.1% (inactive). For the same compound, the inhibition [12] was 2.89% (inactive), the red/green cell ratio (normalised) [13] was 1.28 (inactive) and the normalised cell number [13, 24] was 0.94. For the same compound, the normalised cell number [13, 25] was 1.2, the z-score [9, 22] was 0.293 (inactive) and -0.295 (inactive) and the z-score [9, 23] was 0.187 and -0.783. For the same compound, the remaining NAD [14] was 10 nM (inactive), the luciferase signal [15] was 152 AU (inactive) and the z-score [16] was -0.245 (inactive) and -0.1 (inactive) and 0.365 (inactive).

In the case of `O=C(O)c1cn(C2CC2)c2cc(N3CCNCC3)c(F)cc2c1=O`, the inhibition [10] was 8.05%, the survival [11] was 20.5 (inactive) and the insulin secretion stimulation [1] was -0.6% (inactive). The viability decrease [2] was -4.5% (inactive), the tube area decrease [3] was -29.4% (inactive) and the GLP1 secretion stimulation [4] was 1.9% (inactive). For the same compound, the inhibition of viability [5] was 8.6% (inactive), the viability decrease (inhibition) [6] was 12.3% (inactive) and the viability decrease (inhibition) [7] was -5% (inactive). For the same compound, the inhibition [12] was -0.391% (inactive), the red/green cell ratio (normalised) [13] was 1.14 (inactive) and 1.04 (inactive) and the normalised cell number [13, 24] was 1.04 and 1.24. The normalised cell number [13, 25] was 1.18 and 1.28, the fold change [8, 18] was 0.89 (inactive) and 0.772 (inactive) and 0.838 (inactive) and the fold change [8, 19] was 1.27 and 3.9 and 0.85. The cell count [8, 20] was 9200 and 10000 and 9070, the cell count [8, 21] was 10300 and 13000 and 10800 and the z-score [9, 22] was -0.333 (inactive) and -0.308 (inactive). The z-score [9, 23] was -3.38 and -1.41, the remaining NAD [14] was 10 nM (inactive) and the luciferase signal [15] was 76 AU (inactive). For the same compound, the z-score [16] was 0.01 (inactive).

For `CC1(C)[C@H](C(=O)O)N2C(=O)C[C@H]2S1(=O)=O`, the parasite load remaining [17] was 25.7% (inactive), the viability [17] was 74% and the insulin secretion stimulation [1] was -1.5% (inactive). The viability decrease [2] was 0.3% (inactive), the tube area decrease [3] was -3.3% (inactive) and the GLP1 secretion stimulation [4] was -0.3% (inactive). For the same compound, the inhibition of viability [5] was -13.6% (inactive), the viability decrease (inhibition) [6] was 6.5% (inactive) and the viability decrease (inhibition) [7] was 3.8% (inactive). The fold change [8, 18] was 0.988 (inactive) and 0.885 (inactive) and 0.887 (inactive), the fold change [8, 19] was 0.598 and 0.786 and 1.47 and the cell count [8, 20] was 7470 and 7970 and 9900. The cell count [8, 21] was 7550 and 9000 and 11200, the remaining NAD [14] was 10 nM (inactive) and the z-score [16] was 0.33 (inactive).

For `CC(C)c1c(C(=O)Nc2ccccc2)c(-c2ccccc2)c(-c2ccc(F)cc2)n1CC[C@@H](O)C[C@@H](O)CC(=O)O`, the insulin secretion stimulation [1] was 3.7% (inactive), the viability decrease [2] was 95.5% (active) and the tube area decrease [3] was 67.8% (active). For the same compound, the GLP1 secretion stimulation [4] was 5.8% (inactive), the inhibition of viability [5] was 81.6% (active) and the viability decrease (inhibition) [6] was 96.3% (active). For the same compound, the viability decrease (inhibition) [7] was 68.1% (active), the inhibition [12] was 17.2% (inactive) and the fold change [8, 18] was 1.27 (inactive). It also gave a fold change [8, 19] of 1.55, a cell count [8, 20] of 5410 and a cell count [8, 21] of 4270. The z-score [9, 22] was -2.11 (inactive), the z-score [9, 23] was -0.779 and the remaining NAD [14] was 10 nM (inactive). The luciferase signal [15] was 28 AU (inactive) and the z-score [16] was -0.8 (inactive).

For `COc1c(Cl)ccc(Cl)c1C(=O)O`, the inhibition [12] was 7.71% (inactive).

With `CC(C)(C)CC(C)(C)c1ccc(OCCOCC[N+](C)(C)Cc2ccccc2)cc1` the inhibition [10] was 70.8%, the survival [11] was 0.167 (inactive) and the insulin secretion stimulation [1] was 4.2% (inactive). For the same compound, the viability decrease [2] was 102% (active), the tube area decrease [3] was 110% (active) and the GLP1 secretion stimulation [4] was 89.6% (active). For the same compound, the inhibition of viability [5] was 103% (active), the viability decrease (inhibition) [6] was 145% (active) and the viability decrease (inhibition) [7] was 106% (active). The inhibition [12] was -3.07% (inactive), the fold change [8, 18] was 0.798 (inactive) and 0.823 (inactive) and 0.768 (inactive) and the fold change [8, 19] was 1.51 and 1.83 and 3.74. The cell count [8, 20] was 2760 and 5310 and 8060, the cell count [8, 21] was 3460 and 6450 and 10500 and the z-score [9, 22] was -0.38 (inactive) and -2.14 (inactive). The z-score [9, 23] was -0.151 and 1.32, the remaining NAD [14] was 13 nM (inactive) and the luciferase signal [15] was 44 AU (inactive).

For `CC1(C)C=CC(=O)[C@]2(C)[C@H]3CC[C@@]4(C)[C@H](c5ccoc5)OC(=O)[C@H]5O[C@]54[C@]3(C)C(=O)C[C@@H]12`, the inhibition [12] was -8.35% (inactive).

With `NC(=O)NCC(N)C(=O)O` (stereo not drawn) the inhibition [12] was -2.17% (inactive).

For `CC1(C)CC2C1CC[C@]1(CBr)CCC3C(CC(=O)O)C(=O)O[C@@]32C1` (stereo partly drawn), the inhibition [12] was 14.7% (inactive).

In the case of `CO[C@H]1C[C@H](O[C@H]2[C@H](C)[C@@H](O[C@@H]3O[C@H](C)C[C@H](N(C)C)[C@H]3OC(C)=O)[C@@H](C)C[C@@]3(CO3)C(=O)[C@H](C)[C@H](OC(C)=O)[C@@H](C)[C@@H](C)OC(=O)[C@@H]2C)O[C@@H](C)[C@@H]1OC(C)=O`, the inhibition [12] was -13% (inactive).

With `CC(C)CC(NC(=O)C1CCCN1C(=O)C(N)C(C)C)C(=O)O` (stereo not drawn) the inhibition [12] was 14% (inactive).

In the case of `COc1ccc2c(c1)[C@@]1(C)CC[C@@H](O)C[C@@H]1CC2`, the inhibition [12] was 13.3% (inactive).

In the case of `CC(C)CCCC(C)C1CCC2C3C(=O)C=C4C[C@@H](O)CCC4(C)C3CCC12C` (stereo partly drawn), the inhibition [12] was 12.2% (inactive).

In the case of `C[C@]12CC[C@@H](O)C[C@H]1CC[C@@H]1[C@@H]2C(=O)C[C@@]2(C)[C@H]1CC[C@]2(O)C(=O)CO`, the inhibition [12] was -17% (inactive).
